Source: PubChem
HT1080 IDH1KD tx – toxicity to HT-1080 IDH1 knockdown cells (counter line); AID 686971; HT-1080 IDH1 knockdown viability, ATP luminescence, 48 h; Potency, µM (highest dose often 46.1 µM), without a hit: at the top dose activity, negative = toxicity, most hits filed as cytotoxic; actives 2% (n = 360,000);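 note: potency is the fitted concentration of half-maximal effect; 0% = DMSO wells and -100% = cell-free medium wells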
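CellTiter-Glo luminescence after 48 h compound exposure at 37 degrees C of IDH1-knockdown HT-1080 cells in 5% FBS RPMI. %Activity scaled between DMSO wells and cell-free media wells, with curves fitted and assigned curve classes.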
IL-1B inflam inh – blocks inflammasome-driven IL-1 beta release | THP-1 LPS/ATP IL-1B secretion, AlphaLISA, 16 h; hits give low values | actives 4.7% (n = 360,000) | activity change, % at 57.5 µM; in the data active = activity change below about -50%; inconclusive = mostly about -30% to -49%
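Secreted IL-1B measured by AlphaLISA bead assay after 16 h compound exposure of THP-1 cells; compounds (final up to 57.5 uM) added 1 h before LPS (250 ng/mL) and ATP (1.25 mM) stimulation; lower signal means less secretion.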
ELG1 repair inh – inhibitors of ELG1-dependent DNA repair in HEK293T cells; HEK293T ELG1-luciferase reporter, luminescence, 16 h; DNA damage induced by 5-fluorouridine; Potency, µM (titrated, usually from 46.1 µM), without a hit: at the highest dose activity change, negative = inhibition, usual class: inhibitors; actives 2.3% (n = 330,000); AID 504467; note: potency is the fitted concentration of half-maximal effect; nearly all actives have a fitted effect of over 55% in size
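Reporter activity after DNA damage by 5-fluorouridine is monitored. Compound-treated cells incubate 16 hr at 37 °C, then ONE-Glo is added for 30 min before luminescence reading.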
TDP1 cell CPT – DT40-hTDP1 cell growth loss with CPT; chicken DT40 Tdp1-/-;hTDP1 cells + 20 nM CPT, ATP luminescence, 48 h; Potency, µM (series often up to 46.2 µM), for inactives: at the highest dose activity change, negative = growth inhibition, hits mostly inhibitors; actives 12% (n = 420,000); AID 686979; note: potency is the fitted concentration of half-maximal effect; nearly all actives have a fitted effect of over 55% in size
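Chicken DT40 Tdp1-/- cells stably complemented with human TDP1 were seeded at 400 cells/well in medium containing 20 nM camptothecin, exposed to pin-transferred compounds, and grown at 37 °C for at least 48 hr. Viability was read as ATP luminescence.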
DT40 TDP1 no CPT – qHTS for Inhibitors of human tyrosyl-DNA phosphodiesterase 1 (TDP1): qHTS in cells in absence of CPT | Potency, µM (series often up to 46.2 µM), inactives show top-dose activity change, negative = growth inhibition, usual class: inhibitors | DT40 Tdp1-/- hTDP1 cells, no CPT, ATP luminescence, 48 h | actives 15% (n = 420,000); note: potency is the fitted concentration of half-maximal effect; nearly all actives have a fitted effect of over 55% in size
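Chicken DT40 Tdp1-/- cells complemented with human TDP1, screened without camptothecin (DMSO vehicle only), 400 cells/well. Compounds pin-transferred, cells incubated at 37 °C for at least 48 hr. Growth read as ATP-dependent luminescence (CellTiter-Glo, 30 min at RT).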
HT1080NT lethal – kills 2HG-producing HT-1080-NT fibrosarcoma cells | Potency, µM (doses to about 46.1 µM), for inactives: top-dose activity, negative = less viability, hits mostly cytotoxic | AID 686970 | actives 1.6% (n = 360,000) | HT-1080-NT fibrosarcoma viability, CellTiter-Glo ATP luminescence, 48 h;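 note: NT is the 2HG producing partner of a matched IDH1 knockdown line; potency is the fitted concentration of half-maximal effect; 0% = DMSO-treated cells and -100% = media-only wells without cells; nearly all actives have a fitted effect of over 55% in size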
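HT-1080-NT; 750 cells/well; 5% FBS RPMI; 48 h compound, 37 degrees C; CellTiter-Glo luminescence; curve fitting and curve-class assignment.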
Numbers without * were called inactive; i = inactive; ? = inconclusive; / = not tested or not shown; [ ] = another dose, or the depositor's remark. Sampled rows, rich in hits. Any-hit rate of the full collection: about 19%. Unless noted, calls come from the whole dose curve; as a rule, active = well fitted curve in the direction sought with a large enough effect; inconclusive = small, poorly fitted or top-dose-only effect, or another doubt; inactive = no such curve, though single readings can be large; an effect the other way counts as inactive or inconclusive. Unless noted, % is set by controls: 0 for no effect and ±100 for the full control effect.

SMILES | HT1080 IDH1KD tx | IL-1B inflam inh | ELG1 repair inh | TDP1 cell CPT | DT40 TDP1 no CPT | HT1080NT lethal
CCCCSCCCNC(=O)C1CCC(CNS(=O)(=O)c2c(C)cc(C)cc2C)CC1 (stereo not given) | / | / | / | 15µM* | 18µM* | /
COc1ccc(C(C)(NC(C)=O)c2nc(-c3ccncc3)cs2)cc1 (stereo not given) | 22% | 16 | / | -8% | -7% | 7%
Cc1ccc(F)cc1CNC(=O)c1cc(COc2ccc3ncccc3c2)on1 | -16% | -29 | ? | 4.1µM* | 10µM* | -16%
Cc1ccc(C(=O)Nc2ccccc2-c2ccccc2)cc1S(=O)(=O)Nc1cccc(C)c1C | ? | ? | ? | ? | 21µM* | ?
OCC1(Cc2cccc(C(F)(F)F)c2)CCN(Cc2cc(F)cc(F)c2)CC1 | ? | -77* | -14% | ? | ? | 18µM*
Cc1ccc(-c2[nH]ncc2CNCc2ccccc2)cc1 | / | / | / | 11µM* | 18µM* | /
O=[N+]([O-])c1ccc2c(OCc3nnc(-c4ccccc4Br)o3)ncnc2c1 | ? | 38 | ? | ? | 13µM* | ?
CCN1C[C@@H]2[C@@H]3C(=O)N(Cc4ccccc4)C(=O)[C@@H]3[C@](C)(C1=O)N2C(=O)c1ccccc1 | 11% | 10 | / | 15% | 4% | 19%
CN(C)CCNc1cc(N2CCN(C)CC2)ncn1 | / | / | / | 11% | 4% | /
Cc1cccc(NC(=O)c2cc(S(=O)(=O)N3CCCCC3)ccc2Cl)n1 | -2% | 19 | -19% | -29% | ? | 2%
COc1cccc(CNC(=O)Cc2ccc(-c3ccccc3)cc2)c1 | 18µM* | 22 | -24% | ? | 21µM* | ?
CSCc1c(C(=O)NC2CCCc3ccccc32)oc2ccccc12 (stereo not given) | 2% | -7 | 1% | ? | ? | 2%
CC(C)(C)c1ccc(CC(=O)N2CCC2(C)C(=O)NCc2cccc3ccccc23)cc1 (stereo not given) | 16µM* | ? | / | 23µM* | 26µM* | ?
C#CCN(C[C@@H]1[C@@H](OC(=O)NCc2ccco2)[C@@H](OC(=O)NCc2ccco2)Cn2c(=O)n(CCCCCC)c(=O)n21)S(=O)(=O)c1ccc(C)cc1 | -6% | -77* | / | 15µM* | 9.2µM* | -3%
Cc1ccc(C)c(Cn2c(=O)n(CCCCC(=O)NCc3ccccc3Cl)c(=O)c3ccccc32)c1 | / | / | / | 7.3µM* | 7.3µM* | /
Cc1ccccc1Cn1cnc2ccccc2c1=O | -2% | 11 | -1% | 21% | -13% | 3%
CS(=O)(=O)c1ccc(Cl)c(C(=O)Nc2ccc3nc(N4CCOCC4)sc3c2)c1 | -12% | 35 | 7% | ? | ? | -7%
Cc1cccc(NC(=O)CCNC(=O)c2ccc(Br)cc2)c1 | -13% | 29 | ? | -6% | -12% | 4%
CCCN(CCC)c1ncnc2c1cnn2-c1ccc(OC)cc1 | 8% | -65* | ? | ? | ? | 4%
CC(C)Cn1c(N)c(C(=O)COC(=O)Cc2cccs2)c(=O)n(C)c1=O | -13% | i | -9% | 18µM* | 23µM* | 1%
COC(=O)/C=C1\OCc2ccc(C)cc21 | 9% | -19 | / | 14% | 20% | 29%
CCN(Cc1ccccc1)C(=O)Cn1c(=O)oc2cc(S(=O)(=O)N3CCCCCC3)ccc21 | / | / | / | 16µM* | 15µM* | /
O=C(C(=O)N1CCN(c2ccccc2F)CC1)c1ccccc1 | 27% | 3 | / | -11% | -8% | 20%
COc1ccc(/C=C/C(=O)NCC(=O)N/N=C/c2cccs2)cc1 | 18% | -5 | 0% | -19% | -21% | 5%
Cc1ccc(C2(CCNS(=O)(=O)c3ccc(C)cc3)CCOC(C(C)C)C2)cc1 (stereo not given) | -25% | -8 | ? | ? | ? | -15%
SMILES | HT1080 IDH1KD tx | IL-1B inflam inh | ELG1 repair inh | TDP1 cell CPT | DT40 TDP1 no CPT | HT1080NT lethal
OC(c1cc(-c2cccc(Cl)c2)nc2ccccc12)C1CCCCN1 (stereo not given) | 2.9µM* | -101* | / | 16µM* | 2.6µM* | 4.1µM*
O=C(Nc1ccc(S(=O)(=O)N2CCCCC2)cc1)C1CC(=O)N(c2ccc(Cl)cc2)C1 (stereo not given) | ? | ? | -16% | ? | ? | ?
COc1cccc(/C=N/NC(=O)C(C)n2nc(C)c([N+](=O)[O-])c2C)c1O (stereo not given) | ? | 37 | 17% | 0.92µM* | 1µM* | -27%
Cc1ccc(CNc2cnn(C34CC5CC(CC(C5)C3)C4)c(=O)c2Cl)cc1 | 11% | -17 | -4% | ? | ? | 13%
CCOC(=O)c1cccc(NC(=O)C2CCCN(c3nnc(N4CCCC4=O)s3)C2)c1 (stereo not given) | 1% | -19 | -28% | ? | -25% | 2%
Cc1cccc(-n2ncc(C(=O)N3CCOCC3)c2C2CCN(C(=O)OC(C)(C)C)CC2)c1 | / | / | / | -11% | -7% | /
O=C(Cc1ccccc1)N/N=C/c1cc(Br)cc(Cl)c1O | ? | ? | ? | 3.7µM* | 2.3µM* | ?
CCOC(=O)c1c(C)[nH]c(C)c1S(=O)(=O)N1CCCC(C(=O)Nc2ccc(F)cc2F)C1 (stereo not given) | / | / | / | ? | -28% | /
Cc1ccc2c(c1)N(C(=O)CCC(=O)NCCCN1CCC(Cc3ccccc3)CC1)CCO2 | ? | -28 | -18% | ? | 18µM* | ?
C=CCNc1cc(C(F)(F)F)nc(-c2ccccn2)n1 | 0% | -5 | 20% | 18µM* | ? | 8%
Cc1sc2ncn(CC(=O)N3CCN(c4ccc(Cl)cc4)CC3)c(=O)c2c1S(=O)(=O)N1CCN(c2ncccn2)CC1 | / | / | / | 12µM* | ? | /
COC(=O)c1ccc2nc(C3CCCCC3)c(CC(C)(C)C)n2c1 | ? | 65 | / | ? | ? | ?
C=CCNCCCOc1ccc(C(C)(C)c2ccccc2)cc1 | -7% | -89* | 4% | ? | ? | -6%
COc1cc(CNCc2ccncc2)cc(OC)c1OC | -1% | -13 | -13% | -4% | -7% | -2%
O=C(O)c1sccc1SCc1ccc(Cl)c(Cl)c1 | -14% | 11 | 6% | 1% | -14% | -2%
O=C(COC(=O)CN1CCSC1=O)Nc1ccc(F)cc1Cl | 18% | 0 | 1% | -20% | -2% | 7%
COc1cc(C2Nc3cccc4cccc(c34)N2)cc(OC)c1O | ? | -90* | ? | 18µM* | ? | ?
